Each structure is given as a SMILES string. The source made the active and inactive calls. How the source made its calls: active means hit-call score of the fitted dose curve at least 0.9, where 1 is the maximum; inactive means score below 0.9.

The AC50 is the concentration giving half of the maximal activity seen.

Read-out in this test: Cytochrome P450 (CYP2B6), CYP2B6 (gene 1555)
Put plainly: LTEA_HepaRG_CYP2B6: Life Technologies and Expression Analysis (LTEA) Assay for Cytochrome P450 (CYP2B6) using HepaRG (AID 2283481). Particulars: mRNA level, 48 h; actives raise or lower the signal. The procedure: LTEA_HepaRG is a cell based, multiplexed-readout assay that uses HepaRG, a human liver cell line, with measurements taken at 48 hours after chemical dosing on a 96-well plate.LTEA_HepaRG_CYP2B6 is one of 102 assay component(s) measured in the LTEA HepaRG cell culture assay. It is a marker of NR mediated metabolism.Data from the assay component LTEA_HepaRG_CYP2B6 was analyzed into 1 endpoint. This assay endpoint, LTEA_HepaRG_CYP2B6, was analyzed with bidirectional fitting relative to DMSO as the negative control and baseline of activity. Using a type of inducible reporter, measures of mRNA induction for gain or loss-of-signal activity can be used to understand regulation of transcription factor activity. To generalize the intended target to other relatable targets, this assay endpoint is annotated to the cyp intended target family, where the subfamily is xenobiotic metabolism.
A total of 1060 chemcials from the ToxCast library were tested in eight-point concentration-response experiments. Cell culture and cytotoxicity assays were conducted at Thermo Fisher Scientific's Custom Services facility (Madison, WI). A single lot of human HepaRG cells (Thermo Fisher Scientific, Frederick, MD) was used for the cell culture experiments. 96-well format collagen type I coated plates of human HepaRG cells were prepared using established methods. Briefly, cryopreserved HepaRG cells were thawed, plated at a density of approximately 100,000 cells/well in HepaRG Thaw, Plate, and General Purpose media (HPRG770, Thermo Fisher Scientific), and incubated for 48 hours. 0.5% DMSO was selected as vehicle control to balance the requisite need of DMSO in HepaRG cultures to maintain differentiation (for example, baseline metabolism, proportions of hepatocytes vs. cholangiocytes), while enabling further hepatic receptor pathway activation (for example, PXR and CAR) in response to chemical exposure. 48 hours after plating, the culture medium was replaced with HepaRG Serum-Free Incudtion Media. Cells were exposed to each test chemical in duplicate and maintained in CO2 incubators for another 48 hours. Chemical plates were thawed to room temperature and 200x concentrations of treatment groups were prepared. 8-point conentration-reponse curves were made with the highest exposure at 100 uM, followed by half-log dilutions, all in 0.5% DMSO. Each test plate contained variouse controls, induction positive controls (1mM phenobarbital), cytotoxicity positive controls ([…] aflatoxin B1), vehicle controls (0.5% DMSO), and total lysis controls (0.5% DMSO). Cell morphology images were taken using an Essen IncuCyte FLR automated microscope, with six 96-well plates imaged in about 24 minutes. Images were captured and exported and JPEG files. Spent culture media was transfered to black-well plates for the LDH assay, and remaining media was sorted at -80 C for later use. Cells were treated with RLT buffer and frozen until shipped for gene expression analysis. Total RNA was isolated from the cell suspension in 75 uL of Buffer RLT (Qiagen, Germantown, MD 20874) by Quintiles/Expression Analysis (Durham, NC) using a custom isolation procedure. Total RNA from each plate well was transferred to a preamplification plate. Fluidigm's 96.96 Dynamic ArrayTM (Fluidigm, Amsterdam, the Netherlands) technology was used for gene expression analyses by quantitative reverse transcription polymerase chain reaction (qRT-PCR, performed by Quintiles/Expression Analysis, Durham, NC)89. Standard TaqManTM Assays (Applied Biosystems/ThermoFisher Scientific, Foster City, CA) were used to assess the expression of 93 genes selected based on their selectivity and sensitivity to important hepatic receptors known to be modulated by environmental chemicals; importance in human hepatocyte functionality; and hepatotoxicity. […]
For `c1ccc(N=Nc2ccccc2)cc1`, the outcome was inactive.

As for `O=C(N[C@H](c1ccccc1)[C@@H]1CN2CCC1CC2)c1c(Cl)ccc(C(F)(F)F)c1Cl`, the AC50 was 42 µM (active).

In the case of `[O-][Cl+]O`, the compound was called inactive.

With `COC(=O)c1ccccc1N`, the result was inactive.

Turning to `N#CC(Br)(Br)C(N)=O`, the result was inactive.

As to `CS(=O)(=O)NC(=O)c1cc(Oc2ccc(C(F)(F)F)cc2Cl)ccc1[N+](=O)[O-]`, the AC50 was 3.63 µM (active).

With `OCCCl`, the AC50 was 50 µM (active).

On to `O=C1CCCO1`, for which the result was inactive.

`OCCOCCO`: the AC50 was 0.128 µM (active).

On to `O=[N+]([O-])C(Br)(CO)CO`, for which the compound was called inactive.

`Nc1ccc(Cl)cc1N`: the AC50 is 21.6 µM (active).

In the case of `C=CCc1ccc2c(c1)OCO2`, the AC50 is 18.4 µM (active).

In the case of `c1ccc2c(c1)-c1cccc3cccc-2c13`, the AC50 was 5.03 µM (active).

As for `Cc1ccc(N=C=O)cc1N=C=O`, the compound was classed as inactive.

In the case of `Clc1ccc(C(c2ccc(Cl)cc2)C(Cl)(Cl)Cl)cc1`, the AC50 is 1.14 µM (active).

Turning to `Nc1cc(Cl)cc(C(=O)O)c1Cl`, the compound was classed as inactive.

As for `Clc1ccc(Cl)c(Cl)c1`, the compound was classed as inactive.

As to `Nc1ccc([N+](=O)[O-])cc1`, the compound was classed as inactive.

In the case of `CC(C)(C)OOC(=O)c1ccccc1`, the compound was classed as inactive.

As to `[As]#[In]`, the AC50 was 39 µM (active).

On to `CCCCCCCCOC(=O)c1ccc(C(=O)OCCCCCCCC)c(C(=O)OCCCCCCCC)c1`, for which the AC50 is 22.4 µM (active).

In the case of `COC(=O)Nc1nc2ccccc2[nH]1`, the concentration at half-maximal activity (AC50) was 3.97 µM (active).

Consider `CCCCCOC(=O)c1ccccc1C(=O)OCCCCC`, for which the result was inactive.

`Oc1ccccc1Cl`: the outcome was inactive.

As to `O=C(Oc1ccc(Br)cc1)N1CCN2CCC1CC2`, the AC50 is 6.42 µM (active).

`CCCCCCCCCCCCCN1CC(C)OC(C)C1` (stereo not given): the call was inactive.

As to `Oc1ccc2ccc3cccc4ccc1c2c34`, the compound was classed as inactive.

As for `CCOc1cccc(C2(N3CCN(c4ccccc4)CC3)CCC(C)CC2)c1` (stereo not given), the AC50 is 30.8 µM (active).

For `Brc1ccc(Oc2ccccc2)cc1`, the AC50 is 78.1 µM (active).

As for `ClC1=C(Cl)[C@]2(Cl)[C@H]3[C@H]([C@@H]4C=C[C@H]3C4)[C@@]1(Cl)C2(Cl)Cl`, the AC50 was 2.2 µM (active).

For the compound `Nc1ccc(Oc2ccc(N)cc2)cc1`, the AC50 is 67 µM (active).

On to `CC(C)COC(=O)c1ccccc1C(=O)OCC(C)C`, for which the compound was classed as inactive.

`CCCSC(=O)N(CCC)CCC`: the AC50 was 50 µM (active).

For `CC(C)(C)C(O)(CCc1ccc(Cl)cc1)Cn1cncn1` (stereo not given), the AC50 was 91.4 µM (active).

As for `[Cl-].[Cl-].[Hg+2]`, the result was inactive.

`ClCCOCCCl`: the result was inactive.

On to `O=C(O)C1C2CCC(O2)C1C(=O)O` (stereo not given), for which the concentration at half-maximal activity (AC50) is 77.7 µM (active).

Regarding `CN(C)c1ccc(C(=O)c2ccc(N(C)C)cc2)cc1`, the AC50 is 12.2 µM (active).

For `CCN(CC)N=O`, the compound was classed as inactive.

With `CC(O)CCO` (stereo not given), the outcome was inactive.
